Source: PubChem BioAssay (Tox21)
Inconclusive results are not listed. Activity calls are given as the source filed them. Unless noted, the call rests on the fitted dose curve; in most records, active means well fitted curve in the direction sought with a large enough effect in the repeat runs; inconclusive means weak or mixed curves; inactive means no such curve, though single readings can be large; an effect the other way counts as inactive or inconclusive.

Tests used:
[1] = qHTS assay to identify small molecule agonists of the constitutive androstane receptor (CAR) signaling pathway - cell viability counter screen (AID 1224836); further: nearly all actives have a fitted effect of over 45% in size; further: potency means the concentration at half of the fitted maximal effect
How it was run: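 Double-stable HepG2 hepatoma cells (hCAR plus CYP2B6-2.2kb) are treated for 23 h at 37 C with test compounds in 15-point concentration series. PK11195 at 0.75 uM final is co-added. Cell viability is quantified by CellTiter-Fluor.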

[2] = qHTS assay to identify small molecule antagonists of the constitutive androstane receptor (CAR) signaling pathway - cell viability counter screen (AID 1224837); further: nearly all actives have a fitted effect of over 45% in size; further: potency means the concentration at half of the fitted maximal effect
How it was run: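 HepG2 cells stably expressing hCAR and a CYP2B6-2.2kb reporter were plated and pre-incubated 4 hr at 37 C/5% CO2, then given compounds at 15 concentrations plus 50 nM CITCO (final). After 23 hr, viability was read by CellTiter-Fluor fluorescence.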

[3] = qHTS assay to identify small molecule antagonists of the estrogen related receptor signaling pathway with the pleiotropic PPARgamma coactivator (PGC) from Tox21 10K library - cell viability counter screen (AID 1224840; active means well fitted cell-killing curve with a large enough effect in the repeat runs, not every such curve was filed as active; further: nearly all actives have a fitted effect of over 40% in size)
How it was run: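 PGC/ERR cells were seeded at 2,000 cells/well and left 6 hours at 37 C/5% CO2 before pin-tool addition of compounds in DMSO. After 17.5 hours at 37 C, CellTiter-Fluor was added and fluorescence read 30 minutes later.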

[4] = target: Thyrotropin receptor (Homo sapiens) (UniProt P16473); assay: qHTS assay to identify small molecule agonists of the thyroid stimulating hormone receptor (TSHR) signaling pathway (AID 1224843; calls by dose curve; further: nearly all actives have a fitted effect of over 45% in size)
Sequence of Thyrotropin receptor (Homo sapiens) (P16473 whole entry, looked up): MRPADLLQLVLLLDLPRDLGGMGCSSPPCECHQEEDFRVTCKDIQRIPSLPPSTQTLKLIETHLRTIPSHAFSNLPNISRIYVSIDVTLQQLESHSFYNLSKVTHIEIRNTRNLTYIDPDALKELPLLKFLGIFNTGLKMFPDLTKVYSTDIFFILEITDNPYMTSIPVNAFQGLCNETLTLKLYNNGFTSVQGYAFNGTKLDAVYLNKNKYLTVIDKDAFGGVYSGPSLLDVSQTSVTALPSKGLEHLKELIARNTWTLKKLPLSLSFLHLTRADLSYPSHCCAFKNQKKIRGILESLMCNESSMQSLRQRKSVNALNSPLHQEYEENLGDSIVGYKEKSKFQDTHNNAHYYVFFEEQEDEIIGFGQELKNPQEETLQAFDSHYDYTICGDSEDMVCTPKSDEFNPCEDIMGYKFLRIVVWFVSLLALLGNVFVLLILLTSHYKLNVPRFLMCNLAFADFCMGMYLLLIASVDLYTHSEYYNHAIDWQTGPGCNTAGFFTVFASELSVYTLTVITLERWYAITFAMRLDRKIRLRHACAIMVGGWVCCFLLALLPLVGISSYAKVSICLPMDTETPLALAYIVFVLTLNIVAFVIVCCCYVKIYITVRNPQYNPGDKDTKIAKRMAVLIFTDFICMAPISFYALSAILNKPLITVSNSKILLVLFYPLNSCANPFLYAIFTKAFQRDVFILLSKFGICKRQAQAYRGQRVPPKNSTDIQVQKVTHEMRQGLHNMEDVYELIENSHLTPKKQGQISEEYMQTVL
How it was run: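 TSHR-expressing HEK293 cells (800 per well) were exposed to compounds for 30 min at room temperature. cAMP was then detected by HTRF competition with cAMP-d2 and anti-cAMP cryptate, read after 1 h at room temperature. Fifteen concentrations, triplicate.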

[5] = qHTS assay to identify small molecule agonists of H2AX - cell viability counter screen (AID 1224847; calls by dose curve; further: nearly all actives have a fitted effect of over 30% in size; further: potency means the concentration at half of the fitted maximal effect)
How it was run: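 For this counter screen, overnight-attached CHO-K1 cells received test compounds (15 concentrations, 0.76% DMSO final); 3 hr later at 37C, CellTiter-Glo reagent was added and luminescence recorded after 30 min at room temperature.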

[6] = qHTS RealTime-Glo MT Cell Viability Assay in HepG2 cells - 24 hour (AID 1224867); further: nearly all actives have a fitted effect of over 50% in size; further: potency means the concentration at half of the fitted maximal effect
How it was run: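 HepG2 suspension premixed with RealTime-Glo reagents is plated at 600 cells per well and left 5 h at 37 C/5% CO2. Compounds in DMSO then go in, and bioluminescence reflecting viable cell number is recorded over 40 h.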

[7] = qHTS RealTime-Glo MT Cell Viability Assay in HEK293 cells - 32 hour (AID 1224868); further: nearly all actives have a fitted effect of over 50% in size; further: potency means the concentration at half of the fitted maximal effect
How it was run: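 Reads taken at 0, 8, 16, 24, 32 and 40 h from the same wells. HEK293 cells (600/well) carried RealTime-Glo reagents from seeding, with compound added after a 5 h settle at 37 C.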

[8] = A CellTox Green Cytotoxicity Assay to monitor cytotoxicity in HEK293 cells - 0 hour (AID 1224869); further: nearly all actives have a fitted effect of over 50% in size
How it was run: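 HEK293 cells premixed with CellTox Green dye were seeded at 600 cells/well and left 5 h at 37 C/5% CO2 before pin transfer of 23 nL compound in DMSO. Fluorescence from dye bound to dead-cell DNA was read during 40 h treatment.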

[9] = qHTS RealTime-Glo MT Cell Viability Assay in HepG2 cells - 40 hour (AID 1224870); further: nearly all actives have a fitted effect of over 50% in size; further: potency means the concentration at half of the fitted maximal effect
How it was run: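 HepG2 cells mixed with RealTime-Glo MT reagents (NanoLuc plus cell-permeant prosubstrate) were seeded at 600 cells/well, incubated 5 h at 37 C/5% CO2, then pinned with compounds in DMSO; nonlytic luminescence tracked viability during 40 h treatment.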

[10] = target: Luciferin 4-monooxygenase (Photinus pyralis) (UniProt P08659); assay: qHTS assay to identify small molecule inhibitors of firefly luciferase (AID 1224835); further: nearly all actives have a fitted effect of over 25% in size; further: potency means the concentration at half of the fitted maximal effect
Sequence of Luciferin 4-monooxygenase (Photinus pyralis) (P08659 whole entry, looked up): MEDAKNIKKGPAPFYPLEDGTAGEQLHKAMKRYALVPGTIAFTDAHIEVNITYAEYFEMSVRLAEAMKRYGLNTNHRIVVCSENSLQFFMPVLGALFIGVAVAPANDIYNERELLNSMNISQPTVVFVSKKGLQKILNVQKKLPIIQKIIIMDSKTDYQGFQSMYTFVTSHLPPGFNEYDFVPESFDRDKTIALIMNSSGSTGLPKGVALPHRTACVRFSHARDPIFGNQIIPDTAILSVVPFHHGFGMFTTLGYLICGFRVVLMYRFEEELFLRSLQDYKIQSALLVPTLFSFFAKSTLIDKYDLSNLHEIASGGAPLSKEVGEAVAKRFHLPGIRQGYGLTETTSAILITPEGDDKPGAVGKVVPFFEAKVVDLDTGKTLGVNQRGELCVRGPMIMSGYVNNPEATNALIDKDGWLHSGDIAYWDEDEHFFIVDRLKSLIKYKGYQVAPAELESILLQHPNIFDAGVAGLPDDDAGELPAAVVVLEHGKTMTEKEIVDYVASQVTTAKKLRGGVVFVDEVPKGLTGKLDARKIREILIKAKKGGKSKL
How it was run: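 Quantitative HTS format; KM concentrations of both substrates. Purified P. pyralis FLuc activity quantified from luminescence images.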

[11] = target: Nuclear receptor subfamily 1 group I member 3 (Homo sapiens) (UniProt Q14994); assay: qHTS assay to identify small molecule antagonists of the constitutive androstane receptor (CAR) signaling pathway (AID 1224838); further: nearly all actives have a fitted effect of over 40% in size; further: potency means the concentration at half of the fitted maximal effect
Sequence of Nuclear receptor subfamily 1 group I member 3 (Homo sapiens) (Q14994 whole entry, looked up): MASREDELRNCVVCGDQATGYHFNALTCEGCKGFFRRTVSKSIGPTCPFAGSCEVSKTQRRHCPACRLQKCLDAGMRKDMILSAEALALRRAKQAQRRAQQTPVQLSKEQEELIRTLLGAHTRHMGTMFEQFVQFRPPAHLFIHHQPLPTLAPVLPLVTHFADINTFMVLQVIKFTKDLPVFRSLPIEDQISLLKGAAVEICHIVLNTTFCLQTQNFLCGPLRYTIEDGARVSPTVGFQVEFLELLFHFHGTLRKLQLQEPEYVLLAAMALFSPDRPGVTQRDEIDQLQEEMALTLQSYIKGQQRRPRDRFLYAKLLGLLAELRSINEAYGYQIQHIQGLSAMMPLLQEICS
How it was run: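 HepG2 cells stably co-transfected with hCAR and a CYP2B6-2.2kb luciferase reporter were seeded 4 h before compound addition at 15 concentrations. Cells were stimulated with 50 nM CITCO (final) for 24 h at 37 C; luciferase luminescence was then read.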

[12] = target: Nuclear receptor subfamily 1 group I member 3 (Homo sapiens) (UniProt Q14994); assay: qHTS assay to identify small molecule agonists of the constitutive androstane receptor (CAR) signaling pathway (AID 1224839); further: nearly all actives have a fitted effect of over 15% in size; further: potency means the concentration at half of the fitted maximal effect;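 on activation: HepG2 cells stably carrying human CAR and a CYP2B6 luciferase reporter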
How it was run: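 Readout: firefly luciferase luminescence via ONE-Glo. System: HepG2 double-stable for hCAR and CYP2B6-2.2kb. Conditions: 15-point compound titration, PK11195 at 0.75 uM final, 24 h incubation.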

[13] = qHTS assay to identify small molecule agonists of the estrogen related receptor signaling pathway with the pleiotropic PPARgamma coactivator (PGC) from Tox21 10K library (AID 1224842); further: nearly all actives have a fitted effect of over 15% in size; further: potency means the concentration at half of the fitted maximal effect
How it was run: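 PGC/ERR reporter cells (NTP line) were seeded 2,000 per well, rested 6 h at 37 C/5% CO2, then pin-dosed with compounds in DMSO for 18 h at 37 C; luciferase read by One-Glo luminescence after 30 min at room temperature.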

[14] = qHTS assay to identify small molecule agonists of the hypoxia (HIF-1) signaling pathway - cell viability counter screen (AID 1224844; calls by dose curve; further: nearly all actives have a fitted effect of over 50% in size)
How it was run: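 HRE-bla ME-180 cells in medium with 0.5% dialyzed FBS were preincubated 5 hrs at 37C, exposed to compounds for 17 hrs, then viability was read as CellTiter-Glo luminescence after 30 min at room temperature, in the reporter wells.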

[15] = qHTS assay to identify small molecule agonists of the hypoxia (HIF-1) signaling pathway (AID 1224846; active means well fitted activation curve with a large enough effect in the signal ratio in the repeat runs, not every such curve was filed as active; the % refers to the signal ratio)
How it was run: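 HRE-bla ME-180 cells (beta-lactamase reporter under hypoxia response element) were plated at 2,000 cells/well in medium with 0.5% dialyzed FBS, rested 5 hrs, then given compounds in DMSO for 17 hrs at 37C, 5% CO2. Reporter induction was read with CCF4-AM FRET substrate.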

[16] = qHTS assay to identify small molecule agonists of the estrogen related receptor (ERR) signaling pathway from Tox21 library (AID 1224849; calls by dose curve; further: nearly all actives have a fitted effect of over 15% in size); settings: ERR reporter cell line, ONE-Glo luciferase, 18 h; at 92.4 µM (top of the series) unless noted
How it was run: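 ERR reporter cell line (NTP) seeded, rested 6 h at 37 C/5% CO2, then pinned with Tox21 compounds in DMSO. After 18 h at 37 C, ONE-Glo luciferase luminescence was read following 30 min at room temperature.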

[17] = qHTS assay to identify small molecule antagonists of the estrogen related receptor signaling pathway with the pleiotropic PPARgamma coactivator (PGC) from Tox21 10K library (AID 1224841; call rule not given here; further: potency means the concentration at half of the fitted maximal effect)
How it was run: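 PGC/ERR reporter cells were seeded at 2,000 cells/well and held 6 hours at 37 C/5% CO2 before pin-tool addition of compounds in DMSO. After 18 hours at 37 C, One-Glo was added and luminescence read after 30 minutes at room temperature.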

[18] = qHTS assay to identify small molecule antagonists of the estrogen related receptor (ERR) signaling pathway from Tox21 library (AID 1224848); further: nearly all actives have a fitted effect of over 50% in size; further: potency means the concentration at half of the fitted maximal effect
How it was run: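 Cells: ERR line, 2,000/well; 6 h preincubation 37 C/5% CO2. Cpd in DMSO via pin tool; 18 h, 37 C. ONE-Glo, 30 min RT, luminescence.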

[19] = qHTS assay to identify small molecule agonists of H2AX (AID 1224845; active means well fitted activation curve with a large enough effect in the signal ratio in the repeat runs, not every such curve was filed as active; the % refers to the signal ratio)
How it was run: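 Wild-type CHO-K1 cells plated overnight, then exposed 3 hr at 37C to compounds at 15 concentrations (0.76% DMSO). Lysed, then HTRF anti-pH2AX(S139)-cryptate/anti-H2AX-d2 detection after 24 hr at room temperature; emissions 665 and 620 nm.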

[20] = qHTS assay to identify small molecule antagonists of the estrogen related receptor (ERR) signaling pathway from Tox21 library - cell viability counter screen (AID 1224834); further: nearly all actives have a fitted effect of over 30% in size
How it was run: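 ERR reporter cells were plated 6 h before compound addition, then exposed to test compounds in DMSO for 17.5 h at 37 C. Viability was read as CellTiter-Fluor fluorescence after a 30-minute incubation at 37 C.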
On the % scale 0 is the no-effect control and ±100 the full control effect.

CCCCN(CCCC)C(=S)SSC(=S)N(CCCC)CCCC
active: Potency [5] 112 µM | Potency [7] 43.2 µM
inactive: Potency [1] | Potency [2] | Potency [3] | Potency [4] | Potency [6] | Potency [8] | Potency [9]

c1cc[c]([Bi]([c]2ccccc2)[c]2ccccc2)cc1
inactive: Potency [10] | Potency [1] | Potency [2] | Potency [11] | Potency [3] | Potency [13] | Potency [14] | outcome [15] | activity change, positive = activation [16] -40.9% | Potency [6] | Potency [8] | Potency [9]
active: Potency [12] 15.4 µM

Nc1ccc(Cl)cc1[N+](=O)[O-]
inactive: Potency [1] | Potency [2] | Potency [3] | Potency [17] | Potency [4] | Potency [14] | outcome [15] | Potency [18] | activity change, positive = activation [16] -0.746% | Potency [6] | Potency [7] | Potency [8] | Potency [9]

COC(=O)Nc1nc2ccc(C(=O)c3cccs3)cc2[nH]1
inactive: Potency [11] | Potency [17] | Potency [4] | outcome [15] | Potency [5] | activity change, positive = activation [16] -4.13% [at 42.5 µM] | Potency [6] | Potency [9]
active: Potency [10] 15.5 µM | Potency [1] 11.9 µM | Potency [13] 3.35 µM | Potency [7] 0.169 µM

O=C(O)C(Cc1cc(I)c(O)c(I)c1)c1ccccc1 (stereo unspecified)
inactive: Potency [10] | Potency [1] | Potency [2] | Potency [11] | Potency [12] | Potency [3] | Potency [4] | Potency [14] | Potency [19] | Potency [5] | Potency [6] | Potency [8] | Potency [9]

O=C(N[C@@H](c1ccccc1)[C@@H]1CCCCN1)c1cccc(C(F)(F)F)c1Cl
inactive: Potency [10] | Potency [12] | Potency [13] | Potency [4] | Potency [14] | outcome [15] | activity change, positive = activation [16] -38.1%
active: Potency [1] 61.1 µM | Potency [2] 61.1 µM | Potency [11] 48.6 µM | Potency [18] 30.6 µM | Potency [6] 43.6 µM | Potency [7] 24.5 µM | Potency [9] 43.6 µM

Cc1oc(C)c(C(=O)Nc2ccccc2)c1C
inactive: Potency [20] | Potency [1] | Potency [2] | Potency [3] | Potency [13] | Potency [14] | Potency [19] | activity change, positive = activation [16] -47.2% | Potency [6] | Potency [8] | Potency [9]
active: Potency [18] 17.2 µM | Potency [7] 24.5 µM

CCOc1cc(N)c(Cl)cc1C(=O)NCC1CN(Cc2ccc(F)cc2)CCO1 (stereo unspecified)
inactive: Potency [10] | Potency [1] | Potency [2] | Potency [3] | Potency [4] | Potency [19] | outcome [15] | Potency [5] | Potency [8] | Potency [9]
active: Potency [7] 16.9 µM

CC(=O)[C@H]1CC[C@H]2[C@@H]3C=CC4=CC(=O)CC[C@@]4(C)[C@@H]3CC[C@]12C
inactive: Potency [10] | Potency [1] | Potency [2] | Potency [12] | Potency [4] | Potency [14] | Potency [19] | outcome [15] | Potency [6] | Potency [8] | Potency [9]

O=C(OCCOCCO)c1ccccc1Nc1cccc(C(F)(F)F)c1
inactive: Potency [10] | Potency [1] | Potency [2] | Potency [11] | Potency [12] | Potency [4] | Potency [14] | Potency [19] | outcome [15] | Potency [6] | Potency [8] | Potency [9]

CC(Cl)C(Cl)Cl (stereo unspecified)
inactive: Potency [20] | Potency [1] | Potency [2] | Potency [3] | Potency [4] | Potency [19] | outcome [15] | Potency [5] | Potency [6] | Potency [7] | Potency [9]

COCCOC(=O)C1=C(C)NC(C)=C(C(=O)OC/C=C/c2ccccc2)C1c1cccc([N+](=O)[O-])c1 (stereo unspecified)
inactive: Potency [10] | Potency [1] | Potency [13] | Potency [14] | Potency [19] | activity change, positive = activation [16] -61.8% [at 42.5 µM] | Potency [8] | Potency [9]
active: Potency [17] 23.7 µM

CCOC(=O)N1CCC(n2c(=O)[nH]c3cc(Cl)ccc32)CC1
inactive: Potency [10] | Potency [1] | Potency [2] | Potency [12] | Potency [4] | Potency [14] | outcome [15] | Potency [6] | Potency [8] | Potency [9]
